The supplement of paper PMC10105736
Unmarked numbers belong to inactive results.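 The calls were made as follows: active = MAPPIT score above the 99th percentile of random reference set scores in the same batch; inactive = at or below it.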

Columns and labels:
Experiment in all cases: MAPPIT interaction score (arbitrary units); higher = stronger binary interaction signal, active = hit call of the paper
RpL35A = details: MAPPIT configuration: N-N; pair source set: Finley_Y2H
RpS21 = details: MAPPIT configuration: N-N; pair source set: DPIM
ReepB = details: MAPPIT configuration: N-N
RpLP2 = details: MAPPIT configuration: N-N; pair source set: Finley_Y2H
RpS20 = details: MAPPIT configuration: N-N; pair source set: Curagen_low_conf
hpo = details: pair source set: Lit-BM-16
yki = details: pair source set: Lit-BM-16
RpS10b = details: MAPPIT configuration: N-N; pair source set: DPIM
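Also: HEK293T cells with Epo stimulation, STAT-responsive firefly luciferase reporter, fold induction versus unstimulated cells divided by the larger fold induction of two negative controls lacking either bait or prey.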

B1: Archease (protein)
chain: MEVEFSRENFLLPEMKYEYLDHTADVQIHGWGSSLKEAFEQCGVAMFGYMTELDYVSVEQCFEIEAHGDDLESLLFHFLDELLFLFSAEPYLVCKKLEITKFDVENFEISCHCYGEPFELGKHPQGTEVKAITYSAMQIIQDVEASNYEVFVIIDI
MAPPIT interaction score (RpL35A): -0.294

B2: l(2)gl (protein)
chain: MLKFIRGKGQQPSADRHRLQKDLFAYRKTAQHGFPHKPSALAYDPVLKLMAIGTQTGALKVFGQPGVELYGQHTLLNNSASELNVQLLEWVYGTGRILSLTAANQLILWEPVGATLLPIKTLPFDGKLKKVSSLCCSLSKDLLWIGTEGGNIYQLDLHTFTIKEPVIYHDVVLEQVPPAYKLNPGAIESIRQLPNSPSKLLVAYNRGLCVLWDFESASVQRAYIAPGHGQSVGLTVNFEGSEFTWYHADGSYATWSIDNPEPPSNVNYVPYGPDPCKSINRLYKGKRRSNDVIVFSGGMPRSAYGDHNCVSVHASDGHKVCLDFTSKVIDFFVTFENNRDVAEVLVVLLEEELCAYDLTDPNICAIKAPYLHSVHASAVTCNYLASEVVQSVYESILRAGDEQDIDYSNISWPITGGTLPDNLEESVEEDATKLYEILLTGHEDGSVKFWDCTGVLLKPIYNFKTSSIFGSESDFRDDAAADMSAEQVDEGEPPFRKSGLFDPYSDDPRLAVKKIAFCPKTGQLIVGGTAGQIVIADFIDLPEKVSLKYISMNLVSDRDGFVWKGHDQLNVRSNLLDGEAIPTTERGVNISGVLQVLPPASITCMALEASWGLVSGGTAHGLVLFDFKNFVPVFHRCTLNPNDLTGAGEQLSRRKSFKKSLRESFRKLRKGRSTRTNQSNQVPTTLEARPVERQIEARCADDGLGSMVRCLLFAKTYVTNVNITSPTLWSATNASTVSVFLLHLPPAQTAATAVPSASGNAPPHMPRRISAQLAKEIQLKHRAPVVGISIFDQAGSPVDQLNAGENGSPPHRVLIASEEQFKVFSLPQLKPINKYKLTANEGARIRRIHFGSFSCRISPETLQSMHGCSPTKSTRSHGDGEADPNISGSLAVSRGDVYNETALICLTNMGDIMVLSVPELKRQLNAAAVRREDINGVSSLCFTNSGEALYMMSSSELQRIALATSRVVQPTGVVPVEPLENEESVLEENDAENNKETYACDEVVNTYEIKNPSGISICTRPAEENVGRNSVQQVNGVNISNSPNQANETISSSIGDITVDSVRDHLNMTTTTLCSINTEETIGRLSVLSTQTNKASTTVNMSEIPNINISNLEDLESKRNTTETSTSSVVIKSIITNISHEKTNGDNKIGTPKTAPEESQF
MAPPIT interaction score (RpS21): 0.14

B3: wol (protein)
chain: MWTCLCQLCFYLLSTLAVAALSIAALVLYKTKPYPNIKRHKDEETFLDPHTIKTVTFPSLEDSPSLELSVIVPAYNEEQRLPSMLDECLAFLEQKSAGTPNFTYEVIVVSDGSQDATVSVALGYSKKHGAEKVRVLELIENRGKGGAVRMGMLSARGRNLLFADADGATKFPDYDKLEVALKQLAPEWRDDGIAIGSRAHLENDAIATRSFFRTILMHGFHFLVWLFAVRSIRDTQCGFKLFTRTTARKLFTSLHVERWAFDVELLYLAENLKLPMSEVAVRWTEIDGSKLTPFWSWLQMGRDLFMIWVRYLVGAWRIASIQKKEK
MAPPIT interaction score (ReepB; pair source set: Lit-BS-16): 0.541

B4: CG1307 (protein)
chain: MGDKLLDPTQIINGLAVMLSFFVGYRYALKRGDAKDSVTEGAATPFSQESSVSSGSEASVSDKGYGGLNDNFKMVLVVRNDLKMGKGKIAAQCGHGAVGAYQRAVVRTPRLLRSWENCGCAKIAVRVESEAELMAIKKEAERQQLNTCLIRDAGRTQIEANSKTVLAVGPAAAADIDRVTGHLKLL
MAPPIT interaction score (RpLP2): 0.942

B5: Pdf (protein)
chain: MARYTYLVALVLLAICCQWGYCGAMAMPDEERYVRKEYNRDLLDWFNNVGVGQFSPGQVATLCRYPLILENSLGPSVPIRKRNSELINSLLSLPKNMNDAGK
MAPPIT interaction score (ReepB; pair source set: Finley_Y2H): 2.66

B6: hpo (protein)
chain: MSEPEVTSVVDMKSPNISSSCSFFKLKKLSEESLLQPPEKVFDIMYKLGEGSYGSVYKAVHKESSSIVAIKLVPVESDLHEIIKEISIMQQCDSPYVVRYYGSYFKQYDLWICMEYCGAGSVSDIMRLRKKTLTEDEIATILSDTLQGLVYLHLRRKIHRDIKAANILLNTEGYAKLADFGVAGQLTDTMAKRNTVIGTPFWMAPEVIEEIGYDCVADIWSLGITALEMAEGKPPYGEIHPMRAIFMIPQKPPPSFREPDRWSTEFIDFVSKCLVKEPDDRATATELLEHEFIRNAKHRSILKPMLEETCAIREQQRANRSFGGVLAASQAKSLATQENGMQQHITDNAFMEDPGTLVPEKFGEYQQSSASDATMIAHAEQGVDEGTLGPGGLRNLSKAAAPAAASSAASPLDMPAVDSGTMVELESNLGTMVINSDSDDSTTAKNNDDQKPRNRYRPQFLEHFDRKNAGDGRGDEKPIATEYSPAAAEQQQQQQQQQQQQQQDEQHLASGANDLNNWEHNMEMQFQQISAINQYGLQQHQQQQQVLMAYPLMNEQLIALNNQPNLLLSNAAPMGQQGIPAAAPAQPPPAYQNQHMHTQSHAYVEGEFEFLKFLTFDDLNQRLCNIDHEMELEIEQLNKKYNAKRQPIVDAMNAKRKRQQNINNNLIKI
MAPPIT interaction score (RpS20): 2.67 (active) | MAPPIT interaction score (hpo; MAPPIT configuration: N-C): 1.43 | MAPPIT interaction score (hpo; MAPPIT configuration: N-N): -0.987 | MAPPIT interaction score (yki; MAPPIT configuration: N-C): -0.198 | MAPPIT interaction score (yki; MAPPIT configuration: N-N): -0.76

B7: Csp (protein)
chain: MSAPGMDKRKLSTSGDSLYEILGLPKTATGDDIKKTYRKLALKYHPDKNPDNVDAADKFKEVNRAHSILSNQTKRNIYDNYGSLGLYIAEQFGEENVNAYFVVTSPAVKAVVICCAVITGCCCCCCCCCCCNFCCGKFKPPVNESHDQYSHLNRPDGNREGNDMPTHLGQPPRLEDVDLDDVNLGAGGAPVTSQPREQAGGQPVFAMPPPSGAVGVNPFTGAPVAANENTSLNTTEQTTYTPDMVNQKY
MAPPIT interaction score (RpS10b): 1.05
